Consider 5 compounds from article PMC5540273 (PLoS ONE, 2017).

Test systems include TSSK3; TTK; TXK; TYRO3; ULK1; ULK2; ULK3.
Holding throughout (details): concentration: 1 μM, replicates: in singlicate; n = 1
Experiment [1] has as its system TYK2(JH1domain-catalytic).
The test system of experiment [2] is TYK2(JH2domain-pseudokinase).
A further experiment concerns T1, VEGFR2.
T1 construct: gene KDR
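Further: KINOMEscan kinase panel screen.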

Take `COC(=O)Nc1nc2cc(Oc3ccc(NC(=O)Nc4cc(F)ccc4F)cc3)ccc2[nH]1.Cl` [GW701424]: the “%Inh” value with TSSK3 is 8%; in the experiment with TTK it was 0%; with TXK, 88%; in experiment [1], 30%; in [2] it was 46%; with TYRO3, 0%. The “%Inh” value in the experiment on ULK1 is given as 0%; with ULK2 it was 0%; with ULK3, 7%; in the experiment with VEGFR2, 68%.
Consider `CCCCCc1nc2c(N)ncnc2n1CCCCC` [SKF-97255], for which the “%Inh” value was found to be 0% in the experiment on TSSK3; 0% with TTK; 12% in the experiment on TXK; 7% in [1]; 9% in experiment [2]; 0% in the experiment on TYRO3. The “%Inh” value in the experiment on ULK1 amounted to 12%; in the experiment with ULK2, 12%; in the experiment on ULK3, 11%; in the experiment with VEGFR2, 0%.
As for `COc1cc2ncn(-c3cc(OCc4sccc4Cl)c(C(N)=O)s3)c2cc1OC` [GSK448459], the “%Inh” value worked out at 10% in the experiment on TSSK3; 5% in the experiment with TTK; 0% in the experiment with TXK; 22% in [1]; 19% in experiment [2]; 0% in the experiment on TYRO3. Besides, the “%Inh” value with ULK1 is given as 17%; in the experiment on ULK2 it was 0%; in the experiment with ULK3, 19%; in the experiment with VEGFR2, 0%.
`O=C(NOCC1CC1)c1ccc(F)c(F)c1Nc1ccc(I)cc1Cl`: the “%Inh” value (with TSSK3; in the experiment on TTK; in the experiment on TXK; in [1]; in [2]; in the experiment on TYRO3) was 0% throughout. Moreover, the “%Inh” value in the experiment with ULK1, in the experiment with ULK2, in the experiment with ULK3 and in the experiment on VEGFR2 was 0% throughout.
`O=c1cc(N2CCOCC2)nc2n(Cc3cccc(F)c3)ccn12` [GSK2297430]: the “%Inh” value amounted to 0% in the experiment with TSSK3; 0% with TTK; 4% in the experiment on TXK; 13% in [1]; 2% in experiment [2]; 12% in the experiment with TYRO3. Also, the “%Inh” value in the experiment with ULK1, in the experiment on ULK2, in the experiment on ULK3 and with VEGFR2 was 0% in each case.
